Compound activity: PubChem BioAssay, several laboratories
Bfl-1 A1 inh = inhibitors of the anti-apoptotic protein A1, read as caspase activation; 330,000 tested, 0.066% active; MEF A1-2A-BIM cells, Caspase-Glo 3/7 luminescence, 3 h; percent of clofoctol response, vehicle zero; caspase activation, % (no concentration beside the values);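 active = over half of replicate activation scores above 10%, or exactly half above 10 with the replicate mean above 10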
CHT inh = inhibitors of human choline transporter CHT | CHT-expressing cells, membrane potential dye, choline response; stronger effect = lower value | AID 488975 | Q9GZV3 | B-score at 10 µM | 310,000 tested, 0.86% active;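 active = B-score over 3 SD under the library average, and starting fluorescence ratio not unusually high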;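 also: choline stimulus applied at its EC90 after an EC20 pre-addition; B-score computed on integrated fluorescence ratio after choline addition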
Target sequence (Q9GZV3 whole entry, looked up): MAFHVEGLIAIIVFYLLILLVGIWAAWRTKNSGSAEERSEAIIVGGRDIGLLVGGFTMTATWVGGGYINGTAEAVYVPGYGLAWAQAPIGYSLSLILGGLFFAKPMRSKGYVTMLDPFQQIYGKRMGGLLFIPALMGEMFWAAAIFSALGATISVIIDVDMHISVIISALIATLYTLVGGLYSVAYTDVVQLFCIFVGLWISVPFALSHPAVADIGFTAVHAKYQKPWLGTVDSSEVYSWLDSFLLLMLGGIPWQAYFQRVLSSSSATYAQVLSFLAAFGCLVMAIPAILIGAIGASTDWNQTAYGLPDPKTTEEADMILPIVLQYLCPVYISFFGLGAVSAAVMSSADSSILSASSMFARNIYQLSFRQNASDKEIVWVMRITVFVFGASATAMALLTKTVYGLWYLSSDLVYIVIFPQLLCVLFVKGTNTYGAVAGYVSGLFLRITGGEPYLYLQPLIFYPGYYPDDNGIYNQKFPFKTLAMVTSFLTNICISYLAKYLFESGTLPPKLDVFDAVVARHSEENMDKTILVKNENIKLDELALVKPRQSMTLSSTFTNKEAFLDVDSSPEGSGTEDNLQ
NALP3 yeast inh = inhibitors of NALP3 inflammasome in yeast; Yeast reconstituted NLRP3/ASC/caspase-1, beta-gal luminescence, 24 h; inhibition, % at 10 µM; 330,000 tested, 0.39% active; AID 2825;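 active = inhibition of 50% or more; inactive = inhibition below 50%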;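 also: plate controls were induced DMSO wells for no effect and uninduced yeast grown without galactose for full effect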
NALP1 inh = NALP1 inhibition | S. cerevisiae NALP1/ASC/caspase-1 growth, X-gal OD620, 72 h | 280,000 tested, 0.61% active | inhibition, % at 10 µM; in the data active = inhibition mostly above about 24%, no sharp cut-off; inactive = mostly below about 32%
SUMO Mot1 rescue = blocks SUMOylation pathway, rescuing yeast Mot1-301 growth. S. cerevisiae Mot1-301 growth rescue, ATP luminescence, 38.5C; percent above DMSO median, 100 means doubled. growth rescue, % at 18.8 µM. 320,000 tested, 1% active. AID 2716;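 active = every valid replicate shows activation above 250% relative to neutral control wells; inactive = the rest, any valid replicate at or below 250%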;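 also: OY570 slx delta 5 strain wells were the positive control but not used for scaling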
CHT PAM = allosteric activators of human choline transporter CHT | Q9GZV3 | CHT-expressing cells, membrane potential dye, choline EC20; stronger effect = higher value; LV-AA mutant CHT in HEK293 cells | B-score at 10 µM | 310,000 tested, 0.49% active | AID 488977;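 active = initial fluorescence not abnormally high and integrated response B-score, plate-corrected, over 3 SD above library mean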
CHT inh conf = human CHT inhibition, confirmatory screen; CHT activity remaining % of control (stronger effect = lower value), % at 10 µM; 2,400 tested, 70% active; shares compounds with CHT inh; CHT-expressing cells, choline membrane potential dye; LV-to-AA substituted CHT, HEK293 cells;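 active = choline transporter activity left, mean of duplicates at 10 µM, below buffer-only control mean minus 3 SD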;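 also: depolarization triggered by choline at its EC90 following an EC20 pre-addition; 0% = hemicholinium-3 full block and 100% = buffer-only control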
HEK293 MPD ctr = activity in parental HEK293 cells lacking CHT; shares compounds with CHT inh; membrane potential dye, choline response; active = decrease or increase beyond buffer ±3SD; membrane potential ratio readout (active if shifted either direction beyond buffer ±3SD; no single direction) at 10 µM; 2,400 tested, 4% active; AID 493222;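 also: parental cells lack the transporter so any hit is non-specific; ratio is peak minus trough fluorescence over baseline after EC90 choline challenge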
The depositor's hits bear a star; i = inactive; ? = inconclusive; · = no result given. A selection: hits, their analogues and other compounds. The true share with any hit is near 3%.

SMILES	Bfl-1 A1 inh	CHT inh	NALP3 yeast inh	NALP1 inh	SUMO Mot1 rescue	CHT PAM	CHT inh conf	HEK293 MPD ctr
O=C(NCC1CCCO1)C1CCCN(S(=O)(=O)c2cc(Cl)ccc2Cl)C1 (configuration not stated)	0	i	12	8	11	i	·	·
COc1ccc(N(CCCN2C(=O)c3cccc4cccc(c34)C2=O)C(=O)c2ccncc2)cc1	0	-5.8*	7	0	-11	i	69%*	i
COc1ccc(C2=NOC(COc3ccc4c(C)cc(=O)oc4c3)C2)c(OC)c1 (configuration not stated)	0	i	19	·	2	i	·	·
COCc1ccc(C(=O)N2CCCC(Nc3ccc(C(C)C)cc3)C2)o1 (configuration not stated)	0	i	20	3	6	i	·	·
COc1cc(-c2nc3cnccc3n2C)cc(OC)c1OC	0	i	27	4	-2	i	·	·
COc1ccc(-c2nnc(CSc3nc4ccccc4c(=O)n3CC3CCCO3)o2)cc1OC (configuration not stated)	0	-7.4*	-1	·	-18	i	49%*	i
Fc1ccc(OCCOCCOc2cccc3[nH]ccc23)cc1	2	-5.3*	31	6	·	i	i	i
CN1CCCN(C(=O)c2cc(-c3ccc(Cl)c(Cl)c3Cl)nc3ccccc23)CC1	0	-8*	22	10	44	i	i	i
CC/C(=N\NC(=O)C1CCCC1)c1ccc(Br)cc1	0	i	-1	15	23	i	·	·
COc1ccc2sc(N(CCN(C)C)C(=O)c3ccc4ccccc4c3)nc2c1	0	i	11	12	2	i	·	·
COc1ccccc1-c1coc2cc(O)cc(O)c2c1=O	0	-5.9*	39	22	9	i	65%*	i
COc1cc(/C=C2\SC(N)=NC2=O)cc(OC)c1	1	i	11	3	-15	i	·	·
Cc1ccc(N2CC(C(=O)OCC(=O)Nc3ccc(Cl)cc3)CC2=O)cc1 (configuration not stated)	0	·	15	·	3	·	·	·
Cc1ccc(C(C)C)c(OCC(=O)NS(=O)(=O)c2ccc(Cl)cc2)c1	-2	-6.4*	8	4	-1	i	14%*	i
C=CCn1c(SC2CCOC2=O)nc2scc(C3CC3)c2c1=O (configuration not stated)	1	-5.7*	-22	3	5	i	47%*	i
Cc1ccc(C)c(NC(=O)c2cccc(Oc3ccc([N+](=O)[O-])cc3Cl)c2)c1	1	-7.2*	9	29	2	i	49%*	i
Cc1noc(NS(=O)(=O)c2ccc(NC(=O)COc3ccc(Cl)cc3Cl)cc2)c1C	0	-6.4*	-11	5	-29	i	39%*	i
CCCNc1nc2c(c(=O)n(C)c(=O)n2C)n1CCC(C)C	0	-6.9*	4	3	-6	i	46%*	i
C=CCOc1nc2c(c(=O)n(C)c(=O)n2C)n1Cc1ccccc1	0	i	9	15	2	i	·	·
Cc1cc(C)nc(N2CCC(C(=O)NCc3cccs3)CC2)n1	0	-8.3*	1	26	-5	i	i	i
Cc1cc(Cl)ccc1OC(C)C(=O)Nc1ccc(S(=O)(=O)Nc2cnc3ccccc3n2)cc1 (configuration not stated)	1	-11*	1	16	1	i	43%*	i
CCn1ncc(Cl)c1C(=O)NC(C)c1ccccc1 (configuration not stated)	0	i	5	23	-14	i	·	·
CCN1CCN(c2nc3ccccc3nc2C(C#N)C(=O)OC2CCCCC2)CC1 (configuration not stated)	·	·	·	22	·	·	·	·
O=C1CCN(CCc2ccccc2)CCN1CCSc1ccccc1	1	-5*	31	18	12	i	50%*	i
O=C(CSc1nnc(SCc2ccccc2)s1)N/N=C/c1ccc(C(=O)O)cc1	-4	i	45	0	5	i	·	·
SMILES	Bfl-1 A1 inh	CHT inh	NALP3 yeast inh	NALP1 inh	SUMO Mot1 rescue	CHT PAM	CHT inh conf	HEK293 MPD ctr
Cc1cc(C)nc(SCc2nc3nc(C)cc(C)n3c2Br)n1	0	i	1	-13	-7	i	·	·
CCn1cc(C(=O)N(CCC(C)C)c2c(N)n(Cc3ccccc3)c(=O)[nH]c2=O)c(=O)c2ccc(C)nc21	0	-10*	8	-26	-3	i	50%*	i
Cc1ccc(CNC(=O)Cc2noc3ccccc23)cc1	-5	i	-9	0	17	i	·	·
CCCCn1c(N)c(N(CC(C)C)C(=O)CSc2ccccc2C)c(=O)[nH]c1=O	0	i	8	·	-14	i	·	·
COc1ccccc1CN1C(=O)[C@@H]2C(CCC(N)=O)NC3(C(=O)Nc4c3ccc(Cl)c4C)[C@@H]2C1=O (some centres not stated)	0	-6.1*	10	-10	168	i	61%*	i
Cc1ccc(CNc2ncc(-c3ccccc3)n2C)o1	-1	-5.1*	5	7	-4	i	34%*	i
O=C(Nc1ccc(Oc2cccnc2)cc1)C1CCN(Cc2ccccc2)CC1	0	i	26	12	9	i	·	·
CC(C)CCN(C(=O)c1ccccn1)c1c(N)n(Cc2ccccc2)c(=O)[nH]c1=O	0	·	13	·	5	·	·	·
Cn1c(SCc2nc3ccccc3s2)nnc1-c1cccs1	?	-5.1*	9	8	29	i	56%*	i
CCCn1nc2cc(C(=O)NCc3ccc(C)cc3)ccc2c1OCC	0	-5.6*	15	7	-5	i	56%*	i
O=C(CSc1nc(C(F)(F)F)cc(=O)[nH]1)Nc1cccc2ccccc12	1	-5.4*	0	·	14	i	40%*	i
Cc1cc(-c2onc3ccc(Cl)cc23)ccc1O	0	i	7	19	i	i	·	·
CCCCn1nc2cc(C(=O)N[C@H](C)C3CCCCC3)ccc2c1OCC	-1	-11*	14	42	7	i	5.4%*	i
CC(C)(C)[C@@H]1C=C(C(=O)NCc2ccccc2)O[C@H](OCc2ccc(CO)cc2)C1	1	i	18	4	78	i	·	·
CCCCn1c(N)c(N(CC(C)C)C(=O)C2CCCO2)c(=O)[nH]c1=O (configuration not stated)	0	i	-5	·	13	i	·	·
N#C/C(=N\Nc1ccccc1Cl)C(=O)c1ccccc1	-1	i	22	11	6	i	·	·
